# Results from PubChem BioAssay (NCATS).
# Inconclusive results are not listed. A call without a number means that no potency is given here. Activity calls are given as the source filed them. The call rests on the fitted dose curve; in most records, active means well fitted curve in the direction sought with a large enough effect; inconclusive means small, poorly fitted or top-dose-only effect, or another doubt; inactive means no such curve, though single readings can be large; an effect the other way counts as inactive or inconclusive.
# Columns and labels:
# [1] = qHTS for Inhibitors of Ubiquitin-specific Protease USP2a Using CHOP2 as the Reporter: Cytotox Assay (AID 652170); further: nearly all actives have a fitted effect of over 70% in size; further: potency means the concentration at half of the fitted maximal effect
# How it was run: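 HCT116 human colon cancer cells, 600 per well in DMEM with 10% FBS, exposed to compounds for 72 hr at 37 deg C. ATP measured by CellTiter-Glo luminescence, normalized to DMSO cells and no-cell background.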
# [2] = target: Ubiquitin carboxyl-terminal hydrolase 2 (Homo sapiens) (UniProt O75604); assay: qHTS for Inhibitors of Ubiquitin-specific Protease USP2a Using CHOP2 as the Reporter: K484 Substrate (AID 652173);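 further: cleavage of internally quenched K48 di-ubiquitin substrate measured as rising fluorescence over time; nearly all actives have a fitted effect of over 70% in size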; further: potency means the concentration at half of the fitted maximal effect
# How it was run: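 USP2 (dispensed at 5 nM) was pinned with compounds, then DiUb K48 internally quenched fluorescent substrate (dispensed at 100 nM) was added. The buffer was 20 mM Tris pH 8, 2 mM beta-mercaptoethanol and 0.05% CHAPS. Cleavage was read kinetically as rising fluorescence, Ex 525/Em 598.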
# [3] = target: Calcium and integrin-binding protein 1 (Homo sapiens) (UniProt Q99828); assay: Primary qHTS for Identification of Calcium Integrin Binding Protein 1 (CIB1) Competitor (AID 1508620);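 further: GST tagged CIB1 binding a fluorescein labelled alphaIIb integrin peptide tracer; top concentration of the series differs between compounds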
# How it was run: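 CIB1-GST (1 uM final) and compound incubated 15 min at room temperature before adding FITC-alphaIIb peptide tracer (100 nM final). Competition for binding read by fluorescence polarization (ex 480, em 540) after another 15 min at room temperature.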
# [4] = qHTS for Inhibitors of Ubiquitin-specific Protease USP2a Using CHOP2 as the Reporter: K633 Counterscreen (AID 652168); further: series mostly up to about 57 µM
# How it was run: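 Cell-free interference counterscreen without USP2a: compounds pinned into enzyme-free buffer (20 mM Tris pH 8, 2 mM beta-mercaptoethanol, 0.05% Chaps), then DiUb K48-4IQF substrate added (100 nM stock); fluorescence read kinetically, Ex 525/Em 598.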
# Chain of Calcium and integrin-binding protein 1 (Homo sapiens) (Q99828 whole entry, looked up): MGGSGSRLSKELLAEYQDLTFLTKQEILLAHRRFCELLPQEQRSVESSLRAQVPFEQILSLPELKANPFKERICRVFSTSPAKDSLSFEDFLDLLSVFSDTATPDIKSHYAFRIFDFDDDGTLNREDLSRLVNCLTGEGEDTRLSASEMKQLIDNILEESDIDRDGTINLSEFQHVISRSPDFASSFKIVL
# Chain of Ubiquitin carboxyl-terminal hydrolase 2 (Homo sapiens) (O75604 whole entry, looked up): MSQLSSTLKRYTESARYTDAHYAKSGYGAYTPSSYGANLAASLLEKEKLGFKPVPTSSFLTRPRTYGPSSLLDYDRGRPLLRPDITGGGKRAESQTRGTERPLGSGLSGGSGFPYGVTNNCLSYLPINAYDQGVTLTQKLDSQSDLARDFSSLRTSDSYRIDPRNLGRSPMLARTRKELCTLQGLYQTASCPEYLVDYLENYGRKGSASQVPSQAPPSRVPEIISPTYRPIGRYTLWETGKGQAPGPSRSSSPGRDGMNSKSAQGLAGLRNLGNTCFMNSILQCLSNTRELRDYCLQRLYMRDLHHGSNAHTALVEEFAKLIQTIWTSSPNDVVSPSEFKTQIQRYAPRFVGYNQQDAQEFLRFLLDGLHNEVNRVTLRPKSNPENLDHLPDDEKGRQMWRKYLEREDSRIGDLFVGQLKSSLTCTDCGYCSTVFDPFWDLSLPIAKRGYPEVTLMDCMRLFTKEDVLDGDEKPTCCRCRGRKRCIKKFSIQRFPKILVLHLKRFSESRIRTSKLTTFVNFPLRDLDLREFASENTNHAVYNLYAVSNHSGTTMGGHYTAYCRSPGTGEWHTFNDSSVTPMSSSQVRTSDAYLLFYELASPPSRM
SMILES,Potency [1],Potency [2],Potency [3],outcome [4]
COc1cc(Cl)ccc1C(=O)Nc1nc(-c2ccccc2)cs1,inactive,13.7 µM (active),inactive,
COC(=O)c1ccccc1C(=O)Nc1nc(-c2ccccc2)cs1,inactive,30.6 µM (active),inactive,
Cc1ccc(-c2cc(C(=O)Nc3ccc(-c4noc(=O)[nH]4)cc3)c3ccccc3n2)cc1C,,4.32 µM (active),inactive,inactive
CC(C)C1CCC(C(=O)Nc2ccc(S(=O)(=O)Nc3nccs3)cc2)CC1 (stereo not given),inactive,10.9 µM (active),inactive,inactive
Cc1ccc(S(=O)(=O)Nc2cc(Br)ccc2C(=O)Nc2nc(-c3ccccc3)cs2)cc1,,1.09 µM (active),inactive,inactive
COC(=O)c1ccc(NC(=O)c2cc(-c3ccc(C)c(C)c3)nc3ccccc23)cc1,inactive,19.3 µM (active),inactive,inactive
Cc1ccc(S(=O)(=O)Nc2cnccc2C(=O)Nc2nc(C3CCC3)cs2)cc1,,17.2 µM (active),inactive,inactive
O=C(Nc1ccc(S(=O)(=O)Nc2nccs2)cc1)c1cccnc1,inactive,inactive,inactive,inactive
Cc1ccc(S(=O)(=O)Nc2ccccc2C(=O)Nc2nc(-c3ccc(Cl)cc3)cs2)cc1,8.33 µM (active),1.93 µM (active),inactive,inactive
O=c1[nH]c(CCl)nc2sc3c(c12)CCCC3,10.5 µM (active),inactive,inactive,inactive
Cc1ccc(-c2cc(C(=O)Nc3ccccc3C)c3ccccc3n2)cc1C,inactive,21.7 µM (active),inactive,
CC1CCC(C(=O)Nc2ccc([S+](=O)([O-])Nc3nccs3)cc2)CC1 (stereo not given),inactive,inactive,inactive,inactive
O=C(Nc1nc(-c2ccccc2)cs1)c1ccncc1NS(=O)(=O)c1cccnc1,inactive,2.73 µM (active),inactive,inactive
O=C(Nc1ccc(S(=O)(=O)Nc2nccs2)cc1)c1ccncc1,inactive,inactive,inactive,inactive
Cc1ccc(-c2cc(C(=O)N3CCCCC3)c3ccccc3n2)cc1C,inactive,24.3 µM (active),inactive,inactive
CC1(C)CC(C(=O)Nc2ccc([S+](=O)([O-])Nc3nccs3)cc2)C1,inactive,inactive,inactive,inactive
Cc1ccc(-c2cc(C(=O)Nc3ncco3)c3ccccc3n2)cc1C,1.32 µM (active),3.06 µM (active),inactive,
O=S(=O)(Nc1nc(CN2CCOCC2)nc2sc3c(c12)CCCC3)c1ccc2ccccc2c1,inactive,24.3 µM (active),inactive,inactive
Cc1ccc(-c2cc(C(=O)Nc3nc4ccccc4s3)c3ccccc3n2)cc1C,inactive,21.7 µM (active),inactive,
Cc1ccc(S(=O)(=O)Nc2cccnc2C(=O)Nc2nc(-c3ccccc3)cs2)cc1,14.8 µM (active),1.37 µM (active),inactive,
Cc1ccc(-c2cc(C(=O)Nc3ccn[nH]3)c3ccccc3n2)cc1C,inactive,27.3 µM (active),inactive,
Cc1ccc(-c2cc(C(=O)Nc3cccc4ccccc34)c3ccccc3n2)cc1C,inactive,17.2 µM (active),inactive,
Cc1ccc(-c2cc(C(=O)NCc3ccccc3)c3ccccc3n2)cc1C,inactive,13.7 µM (active),inactive,
COc1ccccc1C(=O)Nc1nc(-c2ccccc2)cs1,inactive,10.9 µM (active),inactive,
Cc1ccc(S(=O)(=O)Nc2cc(C(=O)Nc3nc(-c4ccccc4)cs3)ccn2)cc1,inactive,6.85 µM (active),inactive,
COc1c(NS(=O)(=O)c2ccc(C)cc2)cccc1C(=O)Nc1nc(-c2ccccc2)cs1,1.48 µM (active),3.06 µM (active),inactive,
Cc1ccc(S(=O)(=O)N(C)c2ccccc2C(=O)Nc2nc(-c3ccccc3)cs2)cc1,inactive,6.11 µM (active),inactive,
Cc1ccc(S(=O)(=O)Nc2ccccc2C(=O)Nc2ccc(-c3ccccc3)cc2)cc1,13.2 µM (active),2.43 µM (active),inactive,
